Giardia killer = Small Molecules that selectively kill Giardia lamblia: qHTS. Giardia lamblia trophozoite viability. activity change, % at 7.66 µM, hits read low. 340,000 compounds, 0.15% hits. AID 540267, 2011; in the data active = activity change below about -80%; inconclusive = between about -30% and that limit;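 also: parasites exposed to compound for two days anaerobically before the ATP read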
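Anaerobic 48 hrs incubation at 37 deg C of 100 trophozoites/well with test compounds; ATPLite 1-Step luminescence, 15-30 min RT, reports cellular ATP as viability.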
TDP1 inh = qHTS Assay for Inhibitors of Tyrosyl-DNA Phosphodiesterase (TDP1); recombinant TDP1, AlphaScreen DNA substrate cleavage; 350,000 compounds, 0.28% hits; Potency, µM (highest dose often 130 µM), hits mostly inhibitors; also: nearly all actives have a fitted effect of over 40% in size
Target sequence (Q9NUW8 whole entry, looked up): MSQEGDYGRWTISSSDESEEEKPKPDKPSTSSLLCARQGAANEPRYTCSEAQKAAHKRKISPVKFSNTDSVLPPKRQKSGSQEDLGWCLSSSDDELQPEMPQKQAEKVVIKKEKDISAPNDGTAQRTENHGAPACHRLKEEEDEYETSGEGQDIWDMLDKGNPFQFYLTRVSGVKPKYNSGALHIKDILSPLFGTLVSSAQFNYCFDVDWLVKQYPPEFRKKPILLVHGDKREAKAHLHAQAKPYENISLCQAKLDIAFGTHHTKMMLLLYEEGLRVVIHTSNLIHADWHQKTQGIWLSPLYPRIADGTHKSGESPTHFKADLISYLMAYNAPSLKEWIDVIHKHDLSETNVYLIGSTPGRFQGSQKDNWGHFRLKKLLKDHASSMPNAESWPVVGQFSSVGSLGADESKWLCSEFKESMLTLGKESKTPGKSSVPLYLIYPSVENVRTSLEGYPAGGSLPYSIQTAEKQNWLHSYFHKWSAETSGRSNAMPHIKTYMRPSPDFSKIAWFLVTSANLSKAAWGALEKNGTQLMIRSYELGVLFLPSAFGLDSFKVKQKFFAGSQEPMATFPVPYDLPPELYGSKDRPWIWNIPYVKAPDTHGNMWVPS
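Here, a 5' biotin and 3' phosphotyrosine-FITC DNA oligonucleotide reports Tdp1 activity: intact substrate bridges AlphaScreen beads, while cleavage leaves a 3' phosphate and drops signal. All incubations at room temperature.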
DT40 TDP1 CPT = qHTS for Inhibitors of human tyrosyl-DNA phosphodiesterase 1 (TDP1): qHTS in cells in presence of CPT. chicken DT40 Tdp1-/-;hTDP1 cells + 20 nM CPT, ATP luminescence, 48 h. Potency, µM (series often up to 46.2 µM), hits mostly inhibitors. 420,000 compounds, 12% hits. AID 686979, 2013; also: nearly all actives have a fitted effect of over 55% in size
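Cell growth measured by CellTiter-Glo luminescence after a minimum 48 h, 37 C compound exposure with 20 nM CPT in Tdp1-knockout DT40 cells stably expressing hTDP1, seeded 400/well; qHTS titration format.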
ELG1 DNA repair = qHTS screen for small molecules that inhibit ELG1-dependent DNA repair in human embryonic kidney (HEK293T) cells expressing luciferase-tagged ELG1 | 330,000 compounds, 2.3% hits | Potency, µM (titrated, usually from 46.1 µM), most hits filed as inhibitors | AID 504467, 2011 | HEK293T ELG1-luciferase reporter, luminescence, 16 h; DNA damage induced by 5-fluorouridine; also: nearly all actives have a fitted effect of over 55% in size
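Reporter activity after DNA damage by 5-fluorouridine is monitored. Compound-treated cells incubate 16 hr at 37 °C, then ONE-Glo is added for 30 min before luminescence reading.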
IL1B secr inh = qHTS for Inhibitors of Inflammasome Signaling: IL-1-beta AlphaLISA Primary Screen; THP-1 LPS/ATP IL-1B secretion, AlphaLISA, 16 h; active compounds read low; activity change, % at 57.5 µM; 360,000 compounds, 4.7% hits; AID 743279, 2014; in the data active = activity change below about -50%; inconclusive = mostly about -30% to -49%
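Secreted IL-1B measured by AlphaLISA bead assay after 16 h compound exposure of THP-1 cells; compounds (final up to 57.5 uM) added 1 h before LPS (250 ng/mL) and ATP (1.25 mM) stimulation; lower signal means less secretion.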
DT40 TDP1 no CPT = qHTS for Inhibitors of human tyrosyl-DNA phosphodiesterase 1 (TDP1): qHTS in cells in absence of CPT. DT40 Tdp1-/- hTDP1 cells, no CPT, ATP luminescence, 48 h. Potency, µM (doses to about 46.2 µM), hits mostly inhibitors. 420,000 compounds, 15% hits; also: nearly all actives have a fitted effect of over 55% in size
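Stably hTDP1-transfected Tdp1-null chicken DT40 cells were treated with library compounds minus camptothecin and grown for at least 48 hr at 37 °C, after which cellular ATP was quantified by luminescence.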
A number is an active result; 0 = inactive; ? = inconclusive; - = no result shown; ! = not confirmed by another sample; [ ] = remark or other dose. Most compounds without a hit are left out; they make up all but 19% or so of the library. Unless noted, calls follow the shape of the dose curve; as a rule, active = well fitted curve in the direction sought with a large enough effect; inconclusive = small, poorly fitted or top-dose-only effect, or another doubt; inactive = no such curve, though single readings can be large; an effect the other way counts as inactive or inconclusive.

SMILES	Giardia killer	TDP1 inh	DT40 TDP1 CPT	ELG1 DNA repair	IL1B secr inh	DT40 TDP1 no CPT
COC(=O)CNC(c1ccccc1)c1cc(Br)ccc1N (stereo unspecified)	0	0	0	0	0	?
CCC1(C)C(Nc2c(C)cccc2C)=NC(=S)N1c1ccc(NC(C)=O)cc1 (stereo unspecified)	0	0	0	0	0	0
Cn1c(=O)c2c(nc(CN3CCN(C(c4ccccc4)c4ccccc4)CC3)n2CCCO)n(C)c1=O	0	-	?	?	0	20.6µM
CC(NC(=O)c1ccc2c(c1)CCN2S(C)(=O)=O)c1ccccc1 (stereo unspecified)	-	0	?	-	-	?
Cc1oc2c(c1C(=O)NCc1cccnc1)C(=O)c1ccccc1C2=O	-86	-	0.92µM	1.6µM	-81	1µM
COC(=O)c1ccc(OCC(O)CN(CC(C)C)CC(C)C)cc1 (stereo unspecified)	0	0	?	0	0	29.1µM
Cc1nc(/C=C\C(=O)O)c2cc(C)oc2n1	0	0	0	0	-66	0
CCOc1ccc2oc(C(=O)N(C)CC(=O)Nc3ccc(OCC)c(OCC)c3)c(C)c2c1	0	0[0.505 µM]	?	?	0	18µM
CC1(C(=O)Nc2ccc3c(c2)OCO3)Cc2c(-c3cccc(C(N)=O)c3)ccnc2O1 (stereo unspecified)	-	-	2.91µM	-	0	4.11µM
Cn1nnnc1SCC1=C(C(=O)O)N2C(=O)[C@@H](NC(=O)[C@@H](O)c3ccccc3)[C@@H]2SC1	-	0[21 µM]	-	-	-	-
Cc1ccc(Nc2c(F)cccc2Cl)c(CC(=O)O)c1	-	-	0	-	-	0
CC(OC(=O)c1ccc(-c2ccc([N+](=O)[O-])cc2)o1)C(=O)NC(N)=O (stereo unspecified)	0	-	0	0	0	0
COc1cccc(C2Nc3ccccc3NC3=C2C(=O)CC(C)(C)C3)c1 (stereo unspecified)	0	0	0	0	0	0
Cc1c(Cl)cnc(NC(=O)COC(=O)C2CC3CCCC(C2)C3=O)c1Cl (stereo unspecified)	0	0	0	?	0	0
COC(=O)c1cccnc1-n1c(=O)c2cccnc2n(CC(=O)Nc2ccccc2F)c1=O	-	0	0	-	-	0
COc1ccccc1-c1noc(CCC(=O)Nc2ccc(C)cc2C)n1	-	0	?	-	-	?
COc1ccccc1C(=O)Nc1nnc(S(=O)(=O)N(C)c2ccc(Cl)cc2)s1	-	0	0	-	-	?
CCOC(=O)N1CCC(NCc2c(C(=O)N(C)Cc3ccccc3)nc3ccccn23)CC1	0	0	0	0	0	0
O=S(=O)(NCCc1csc2nc(-c3ccccc3)nn12)c1ccc(Oc2ccccc2)cc1	-	0	?	-	-	?
O=C(COc1ccc2ccc(=O)oc2c1)Nc1ccc(N2CCCCC2)cc1	0	0	?	0	0	18.4µM
CN(C)C(=O)c1ccc(Nc2ncnc3sc4c(c23)CCCCC4)cc1	0	0	?	0	0	23µM
CCCCn1cnc2c(SCc3cccc(F)c3)nc(N)nc21	0	-	0	-	0	?
COc1ccc(CNC(=O)c2cc(Nc3ccc(C)cc3C)nc3ccccc23)cc1	-	0	18.4µM	-	-	20.6µM
C=CCn1c(C)cc(C(=O)COC(=O)CNC(=O)c2ccccc2)c1C	0	0	0	?	0	0
C[C@@H]1CCCCO[C@H](CN(C)Cc2ccc(C(F)(F)F)cc2)[C@@H](C)CN([C@H](C)CO)C(=O)c2cc(NS(=O)(=O)c3cn(C)cn3)ccc2O1	-	-	0	-	0	?
SMILES	Giardia killer	TDP1 inh	DT40 TDP1 CPT	ELG1 DNA repair	IL1B secr inh	DT40 TDP1 no CPT
OCCCn1c(C2CCCN2c2nc(-c3ccc(F)cc3)cs2)nc2cc(C(F)(F)F)ccc21 (stereo unspecified)	0	-	8.2µM	-	-56.8	?
COc1cc(/C=c2\[nH]c(=O)/c(=C/c3cc(OC)c(OC)c(OC)c3)[nH]c2=O)cc(OC)c1OC	-	-	0	-	-	?
CCOc1ccc(CN=C(N)N=C(N)N)cc1Cl	0	0	11.6µM	0	0	5.8µM
Cc1noc(C)c1-c1ccc(C(=O)NCCN2CCOCC2)c2occc12	-	-	?	-	0	29µM
CCN(CC)C(=O)CSc1nc(-c2ccc(C)cc2)nc2c1Cc1c(CO)cnc(C)c1O2	-	0	9.2µM	-	-	8.2µM
Cc1ccc(NC(=O)C(=O)NCC(c2cccnc2)N2CCN(Cc3ccccc3)CC2)cc1Cl (stereo unspecified)	-	0	10.3µM	-	-	7.31µM
CN(C)S(=O)(=O)c1ccc(C(=O)Nc2nc(-c3cc4ccccc4o3)cs2)cc1	0	0	10.3µM	0	0	2.91µM
COc1cc(C(=O)NNC(=S)NC(=O)c2ccc(F)cc2)cc(OC)c1OC	0	0	29.1µM	?	0	?
Cc1ccc(-n2nc3c(=O)n(CCCC(=O)NCc4cccc(Cl)c4)nc(C)c3c2C)cc1	0	0	23.1µM	0	0	?
C=CC(C1=CC(=O)C=CC1=O)c1ccccc1 (stereo unspecified)	-	0	?	-	-	?
O=C(c1ccco1)N1CCN(C(=O)C(Sc2ccccc2)c2ccccc2)CC1 (stereo unspecified)	0	0	16.4µM	?	0	?
Cn1nc(CSc2ccccc2)c(C=O)c1Cl	0	0	0	?	0	0
CCN1/C(=C\C(C)=O)Sc2ccc(OC)cc21	0	0	?	23µM	0	0
C=CCC[C@@H](CCCCC)OC(=O)/C=C/[C@H](O)[C@@H](O)C[C@H](O)CC=C	-	-	?	-	-54.8	?
Cc1ccc(-c2[nH]ncc2C(=O)c2ccc(Br)cc2)c(O)c1	0	-	?	0	-82	?

Screening results from PubChem.
